Experimental data: PubChem BioAssay
Results filed as inconclusive are left out. Calls of active or inactive are those of the source.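 Rule for the calls, unless noted: active = viability at or below 30% in both replicate assays; inconclusive = viability at or below 30% in just one of the two assays; inactive = the rest.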

Legend:
[1] = Her2 expression decrease, cell viability multiplex – SKBR3 breast tumor cells, AlphaScreen, ATP viability, primary screen (AID 461;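 active = Her2 level under about 52% in both replicate screens, with viability over 70% of control, limit read from the data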;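 for Her2 level: lower value means less Her2 protein in the cells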;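 for viability: percent of carrier control wells set as 100% viability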); details: SKBR3 Her2 protein level, 18-24 h, measured here: SKBR3 viability, ATP luminescence, at 10 µM
[2] = molecular target: Receptor tyrosine-protein kinase erbB-2 (Homo sapiens) (UniProt P04626); experiment: as above; details: 18-24 h, at 10 µM, stronger effect = lower value
[3] = reduced viability of SK-BR-3 breast cancer cells – cell-based, 24 h, human, pilot screen (AID 572;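 active = viability at or below 10% of carrier control in both of two separate runs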;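 note: compound exposure lasted between 18 and 24 h rather than exactly 24 h; 100% = carrier-treated control wells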); details: SK-BR-3 viability, CellTiter-Glo luminescence, at 10 µM, stronger effect = lower value
[4] = HUVEC growth inhibition – cell-based, human, primary screen (AID 575); details: HUVEC proliferation, CellTiter-Glo luminescence, 72 h; at 10 µM; stronger effect = lower value;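 note: 100% = median of untreated cell wells with 0.1% DMSO on each plate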
[5] = H69AR cell proliferation blockers – human, duplicate replicates, primary screen (AID 580;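 active = viability at or under a set limit in both replicates, limit being median viability minus 3 SD, cut at about 48% in these data, passing the limit was not always enough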;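 note: 100% = mean luminescence of untreated wells and 0% = no signal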); details: H69AR lung tumor cells viability, ATP luminescence, 72 h; at 10 µM; stronger effect = lower value
[6] = MRP1 drug-resistance reversers in H69AR cells – cell-based, doxorubicin co-treatment, pilot screen (AID 601;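 active = viability loss from added drug above about 55%, and viability with drug at most 40%, in both replicates, limit read from the data, passing the limit was not always enough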); details: CellTiter-Glo, 72 h, at 10 µM; for differential viability (reversal): stronger effect = higher value
[7] = yeast transport mutant growth inhibition pilot in 384-well plates, post-Golgi transport modulator project (AID 636; in the data active = inhibition above about 31%); details: absorbance 615 nm, about 18 h, stronger effect = higher value
[8] = growth suppression of yeast trafficking mutant, preliminary HTS, modulators of trafficking downstream of Golgi apparatus project, 1536-format plate, OD 615 nm (AID 637; in the data active = inhibition above about 30%); details: yeast transport mutant growth, absorbance 615 nm, 18 h; stronger effect = higher value
[9] = S. cerevisiae growth inhibition in permissive medium (OD615), pilot counter-assay for S. cerevisiae lifespan shortening project, permissive growth control (AID 705;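 active = growth inhibition above 25% in both replicates, a cutoff set 3 SD above the mean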); details: OD615, 24 h, at 10 µM, stronger effect = higher value
[10] = S. cerevisiae growth inhibition in restrictive medium, OD615, pilot screen, restrictive growth control, yeast lifespan reduction project (AID 706;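 active = growth inhibition above a set limit, 3 SD over mean compound inhibition, in both replicates, cut at about 43% in these data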;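 note: modified DeaD lifespan yeast strain shifted to restrictive glucose medium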); details: OD615, 48 h, at 10 µM, stronger effect = higher value
[11] = doxorubicin toxicity protection in MRP-1 cells – H69AR cells, CellTiter-Glo, duplicate, MRP-1 activator project, pilot screen (AID 807;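 active = viability increase at or above a cutoff of the median across tested compounds plus 3 SD, cut at about 8.5% in these data, passing the limit was not always enough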;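 note: compound pretreatment 18-22 h then 72 h combined with doxorubicin; 0% = doxorubicin alone and 100% = vehicle without doxorubicin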); details: H69AR viability with doxorubicin, CellTiter-Glo luminescence; at 10 µM; stronger effect = higher value
[12] = RAM pathway blockade in budding yeast – dse1pr::URA3 reporter, 5-FOA selection, pilot screen (AID 869;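 active = inhibition over a set limit, the all-compound mean plus 3 SD, in both replicate runs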;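 note: 0% = DMSO wells with no growth and 100% = 10 µM 1-NA-PP1 with full growth; RAM network block rescues cells from 5-FOA so hits raise OD615 growth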); details: S. cerevisiae dse1pr::URA3 5-FOA growth, OD615, 2 d; at 10 µM; stronger effect = higher value; strain carries analog-sensitive mutant Cbk1 kinase
[13] = RAM signaling pathway blockade in yeast – S. cerevisiae, Pdr1DBD-CYC8 efflux-inhibited sensitized strain, primary screen (AID 1298;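 active = RAM network inhibition above 8.4% in each of two replicates, 3 SD over the compound average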;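 note: 0% = DMSO untreated cells without growth and 100% = 10 µM 1-NA-PP1 full growth; higher means more yeast growth rescued from 5-FOA killing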); details: S. cerevisiae cbk1-as DSE1-URA3 strain, 5-FOA growth OD615, 2 d; at 50 µM; stronger effect = higher value
[14] = viability of HCT116 without oncogenic beta-catenin – human colon tumor cells, pilot screen (AID 823;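 active = cell viability at or below a set limit in both duplicate runs, the limit being the all-compound median minus 4 SD, cut at about 23% in these data, passing the limit was not always enough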;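 note: 0% = wells killed by 20 µM Hyamine and 100% = untreated DMSO cell wells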); details: HCT116 beta-catenin knockout viability, CellTiter-Glo, 60 h; at 10 µM; stronger effect = lower value
[15] = viability of PTEN-null HCT116 cells – cell-based, HCT116 clonal line, CellTiter-Glo, pilot screen (AID 824;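 active = viability at or below 27.92% in each of two runs, the all-compound median minus 4 SD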;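 note: 0% = 20 µM Hyamine control and 100% = vehicle cell control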); details: HCT116 PTEN-deleted viability, 60 h, at 10 µM, stronger effect = lower value
[16] = H69AR cells + 2 uM doxorubicin, measured here: viability with 2 uM doxorubicin, stronger effect = lower value
[17] = H69AR cells, compound alone cytotoxicity

Receptor tyrosine-protein kinase erbB-2 (Homo sapiens), sequence (P04626 whole entry, looked up): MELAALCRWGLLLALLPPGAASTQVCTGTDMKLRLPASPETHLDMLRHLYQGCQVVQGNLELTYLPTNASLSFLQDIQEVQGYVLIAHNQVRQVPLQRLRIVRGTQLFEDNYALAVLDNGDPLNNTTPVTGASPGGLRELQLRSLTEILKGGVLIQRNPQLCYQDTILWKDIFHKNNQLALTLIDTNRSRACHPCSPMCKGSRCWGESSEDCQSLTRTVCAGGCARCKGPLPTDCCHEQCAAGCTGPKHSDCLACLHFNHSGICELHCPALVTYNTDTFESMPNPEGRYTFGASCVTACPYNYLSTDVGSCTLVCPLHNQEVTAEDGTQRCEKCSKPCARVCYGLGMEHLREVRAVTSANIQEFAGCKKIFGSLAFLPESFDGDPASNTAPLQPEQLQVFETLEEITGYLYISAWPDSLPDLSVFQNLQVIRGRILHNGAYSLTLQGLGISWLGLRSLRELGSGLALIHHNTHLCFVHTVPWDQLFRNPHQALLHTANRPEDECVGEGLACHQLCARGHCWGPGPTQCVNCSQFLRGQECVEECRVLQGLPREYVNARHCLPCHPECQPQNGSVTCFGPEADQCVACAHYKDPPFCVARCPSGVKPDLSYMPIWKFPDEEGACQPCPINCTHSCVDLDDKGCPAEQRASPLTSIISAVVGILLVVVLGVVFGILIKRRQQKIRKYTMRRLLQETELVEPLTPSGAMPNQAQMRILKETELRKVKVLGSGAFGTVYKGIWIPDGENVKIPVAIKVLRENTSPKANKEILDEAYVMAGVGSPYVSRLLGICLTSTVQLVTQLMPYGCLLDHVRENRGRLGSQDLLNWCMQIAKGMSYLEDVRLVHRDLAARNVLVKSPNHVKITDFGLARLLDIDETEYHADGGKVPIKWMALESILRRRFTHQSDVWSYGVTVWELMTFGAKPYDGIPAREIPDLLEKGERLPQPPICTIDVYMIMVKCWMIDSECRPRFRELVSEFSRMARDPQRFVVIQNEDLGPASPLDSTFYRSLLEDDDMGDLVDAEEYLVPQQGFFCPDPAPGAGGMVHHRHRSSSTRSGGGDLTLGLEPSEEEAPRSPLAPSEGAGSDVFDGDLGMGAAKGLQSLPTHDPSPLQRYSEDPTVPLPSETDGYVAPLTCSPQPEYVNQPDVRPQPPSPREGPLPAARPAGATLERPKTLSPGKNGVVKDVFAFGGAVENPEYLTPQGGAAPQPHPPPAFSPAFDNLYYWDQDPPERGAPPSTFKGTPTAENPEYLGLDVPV

N#CC1=C(N)Oc2cc(O)ccc2C1C1CCCCC1 (configuration not stated)
inactive: Her2 level [2] 89.5% | viability [3] 121% | viability [4] 47.4% | differential viability (reversal) ([6]; H69AR cells + 2 uM doxorubicin) -51.2% | inhibition [7] -1.17% | inhibition [8] 4.17% | growth inhibition [9] -0.885% | growth inhibition [10] -9.19% | viability increase [11] -5.63% | inhibition [12] 0.455% | RAM network inhibition [13] 3.93%
121%: viability [1]
12.2%: viability [6, 17]
63.4%: viability [6, 16]
active: viability [5] 12.2%

COc1ccc(CCn2c(-c3ccco3)nc3ccccc3c2=O)cc1OC
73%: viability [1]
inactive: Her2 level [2] 89% | viability [3] 73% | viability [4] 84.3% | differential viability (reversal) ([6]; H69AR cells + 2 uM doxorubicin) -29.2% | inhibition [7] -5.95% | inhibition [8] -0.49% | growth inhibition [9] -7.24% | growth inhibition [10] -21.7% | viability increase [11] -3.68% | viability [14] 54.5% | viability [15] 57.1% | inhibition [12] 0.935% | RAM network inhibition [13] 5.3%
52.8%: viability [6, 17]
82.1%: viability [6, 16]

CN1C(=O)C(O)(CC(=O)c2ccccc2O)c2cc(Br)ccc21 (configuration not stated)
51.3%: viability [6, 16]
103%: viability [1]
27%: viability [6, 17]
active: viability [5] 27%
inactive: Her2 level [2] 85.5% | viability [3] 103% | viability [4] 45.5% | differential viability (reversal) ([6]; H69AR cells + 2 uM doxorubicin) -24.3% | inhibition [7] -4.53% | inhibition [8] 4% | growth inhibition [9] -2.37% | growth inhibition [10] 18% | viability increase [11] -6.06% | inhibition [12] -0.67% | RAM network inhibition [13] -2.32%

Cc1ccc(C)c(N2CCN(C(=O)c3cc4ccccn4n3)CC2)c1
91%: viability [1]
inactive: Her2 level [2] 85% | viability [3] 91% | viability [4] 90.1% | viability [5] 99.8% | inhibition [7] -4.74% | inhibition [8] 8.33% | growth inhibition [9] -8.86% | growth inhibition [10] 0.2% | viability increase [11] -2.11% | viability [14] 91.7% | viability [15] 92.5% | inhibition [12] 0.805% | RAM network inhibition [13] 10.8%

CCN1CCN(c2ncnc3c2cnn3-c2ccc(C)cc2C)CC1
85.5%: viability [1]
inactive: Her2 level [2] 96% | viability [3] 85.5% | viability [4] 99.8% | viability [5] 73.7% | inhibition [7] -6.4% | inhibition [8] 7.7% | growth inhibition [9] -5.99% | growth inhibition [10] -11% | viability increase [11] -6.88% | viability [14] 85.1% | viability [15] 81.6% | inhibition [12] 0.395% | RAM network inhibition [13] 0.63%

CCOC(=O)c1cc2c(=O)n3ccccc3nc2n(CC(C)C)c1=NC(=O)c1ccco1
active: viability [5] 7.19%
7.19%: viability [6, 17]
inactive: Her2 level [2] 83% | viability [3] 84.5% | viability [4] 70.4% | differential viability (reversal) ([6]; H69AR cells + 2 uM doxorubicin) 4.44% | inhibition [7] -2.47% | inhibition [8] -3.33% | growth inhibition [9] 1.45% | growth inhibition [10] 4.24% | viability increase [11] -7.74% | viability [15] 37.7% | inhibition [12] 0.955% | RAM network inhibition [13] 5.64%
2.75%: viability [6, 16]
84.5%: viability [1]

Cn1c(SCC(=O)c2cc3ccccc3o2)nnc1-c1ccccc1
84.3%: viability [6, 17]
81.1%: viability [6, 16]
inactive: Her2 level [2] 97.5% | viability [3] 96.5% | viability [4] 105% | viability [5] 84.3% | differential viability (reversal) ([6]; H69AR cells + 2 uM doxorubicin) 3.21% | inhibition [7] -6% | inhibition [8] 13.3% | growth inhibition [9] 10.3% | viability increase [11] -3.83% | viability [14] 97.9% | viability [15] 96.8% | inhibition [12] 1.88% | RAM network inhibition [13] 6.5%
96.5%: viability [1]

CNC(=O)c1ccsc1NC(=O)CN1C(=O)CCC1=O
80.5%: viability [6, 16]
58%: viability [6, 17]
90%: viability [1]
inactive: Her2 level [2] 94% | viability [3] 90% | viability [4] 96.8% | differential viability (reversal) ([6]; H69AR cells + 2 uM doxorubicin) -22.5% | inhibition [7] -3.47% | inhibition [8] -0.67% | growth inhibition [9] -11.5% | growth inhibition [10] 0.46% | viability increase [11] -6.24% | viability [14] 104% | viability [15] 98.9% | inhibition [12] 1.65% | RAM network inhibition [13] 1.73%

Oc1cccc(C=NCc2ccccc2)c1O
78%: viability [1]
77%: viability [6, 16]
51%: viability [6, 17]
inactive: Her2 level [2] 82.5% | viability [3] 78% | viability [4] 67.3% | differential viability (reversal) ([6]; H69AR cells + 2 uM doxorubicin) -26% | inhibition [7] -0.39% | inhibition [8] -0.5% | viability increase [11] -3.97% | viability [14] 71% | viability [15] 72.2% | inhibition [12] -0.21% | RAM network inhibition [13] -1.18%
active: growth inhibition [9] 83.7% | growth inhibition [10] 97.5%

CC(C)CC1NC2(C(=O)N(C)c3ccccc32)C2C(=O)N(C(C)C)C(=O)C12 (configuration not stated)
86.5%: viability [1]
inactive: Her2 level [2] 110% | viability [3] 86.5% | viability [4] 83.3% | viability [5] 99.1% | inhibition [7] -1.73% | inhibition [8] -0.33% | growth inhibition [9] 4.83% | growth inhibition [10] 6.6% | viability increase [11] -1.13% | viability [14] 103% | viability [15] 103% | inhibition [12] 1.11% | RAM network inhibition [13] 2.88%
